8 compounds from PubChem BioAssay (Tox21) can be followed below.

Experiment [1] in a line: Nuclear factor erythroid 2-related factor 2/antioxidant responsive element (Nrf2/ARE) small molecule agonists: qHTS cell viability counter screen in human keratinocytes (AID 1919968; active = well fitted curve in the direction sought with a large enough effect in the repeat runs; an effect the other way counts as inactive or inconclusive; also: nearly all actives have a fitted effect of over 55% in size; also: potency is read from the fitted curve at half-maximal effect). The method, boiled down: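 KeratinoSens cells (HaCaT keratinocytes stably carrying an ARE-luciferase reporter) were seeded at 1,500 cells/well and rested 5 h at 37 C/5% CO2. They were then exposed to compounds in DMSO for 23 h. Viability was read by CellTiter-Fluor fluorescence after 1 h.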
(Quantitative high-throughput screening tests each substance at several concentrations.)

Experiment [2] has as its target Gonadotropin-releasing hormone receptor (Homo sapiens) (UniProt P30968). The experiment is described as follows: Human gonadotropin-releasing hormone receptor (GnRHR) small molecule agonists, calcium flux assay in GnRHR-HEK293 cells (AID 1920063). Also: nearly all actives have a fitted effect of over 35% in size. The method, boiled down: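 HEK293 cells stably expressing human GnRHR were plated 18 h at 37 °C, loaded with calcium dye 1 h at 37 °C, then given compound in agonist mode; fluorescence (Ex/Em 480/540) read kinetically for 3 min at 1 s intervals.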

The target of experiment [3] is KiSS-1 receptor (Homo sapiens) (UniProt Q969F8). The experiment is described as follows: Human kisspeptin (KISS1R) small molecule agonists, calcium flux assay in KISS1R-HEK293 cells (AID 1920064; active = well fitted curve in the direction sought with a large enough effect in the repeat runs; an effect the other way counts as inactive or inconclusive). The method, boiled down: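 HEK293 cells stably expressing human KISS1R were plated 18 h at 37 °C, loaded with calcium dye for 1 h at 37 °C, then given compound by pin tool. Fluorescence (Ex/Em 480/540) was read kinetically for 3 min.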
Chain of KiSS-1 receptor (Homo sapiens) (Q969F8 whole entry, looked up): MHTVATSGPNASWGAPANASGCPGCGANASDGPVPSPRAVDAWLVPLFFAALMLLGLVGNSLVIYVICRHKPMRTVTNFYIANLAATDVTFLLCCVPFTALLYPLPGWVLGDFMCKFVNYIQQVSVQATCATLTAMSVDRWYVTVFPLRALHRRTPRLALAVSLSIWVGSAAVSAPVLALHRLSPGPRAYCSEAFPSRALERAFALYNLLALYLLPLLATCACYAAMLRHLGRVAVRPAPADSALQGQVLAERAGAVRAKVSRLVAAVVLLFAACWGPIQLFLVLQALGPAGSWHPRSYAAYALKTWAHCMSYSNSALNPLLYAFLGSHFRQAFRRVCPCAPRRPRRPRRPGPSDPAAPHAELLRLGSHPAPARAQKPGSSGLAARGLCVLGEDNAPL
A general note: A change in cytosolic calcium serves as a functional read-out for many receptors and channels.

A short description of experiment [4]: p53 small molecule agonists, cell-based qHTS assay with rat liver microsomes (AID 1963578). In outline:
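Cells carrying a p53 response element–beta-lactamase reporter were plated and rested 5 h, then dosed with compound in DMSO plus rat liver microsomes and NADPH, each at 0.5 mg/mL final. After 16 h at 37 C, LiveBLAzer substrate was added for 2 h.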

Experiment [5] is described as follows: p53 small molecule agonists, cell-based qHTS assay with human liver microsomes: qHTS cell viability counter screen (AID 1963579). Also: nearly all actives have a fitted effect of over 45% in size. Also: potency is read from the fitted curve at half-maximal effect. The method, boiled down: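 Cytotoxicity counter screen: p53RE-bla, 4,000 cells/well; 5 h settle, 37 C/5% CO2; cpd + HLM 0.5 mg/mL + NADPH 0.5 mg/mL (final); 16 h, 37 C; CellTiter-Glo, 30 min RT, luminescence.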
The nature of experiment [6]: p53 small molecule agonists, cell-based qHTS assay with rat liver microsomes: qHTS cell viability counter screen (AID 1963580). Also: nearly all actives have a fitted effect of over 45% in size. The method, boiled down: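 In HCT-116 cells carrying a p53 response element-bla reporter, compounds were metabolically activated in situ by rat liver microsomes with NADPH over 16 h. Cell ATP content then served as the cytotoxicity measure.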

The nature of experiment [7]: p53 small molecule agonists, cell-based qHTS assay: qHTS cell viability counter screen (AID 1963581). Also: nearly all actives have a fitted effect of over 45% in size. Also: potency is read from the fitted curve at half-maximal effect. In outline: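 p53RE-bla HCT-116 cells were exposed to compounds for 16 h at 37 C; after the beta-lactamase FRET read in the same wells, CellTiter-Glo was added and luminescence (intracellular ATP) read after 30 min at room temperature.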
Experiment [8] in a line: p53 small molecule agonists, cell-based qHTS assay (AID 1963582; active = well fitted activation curve with a large enough effect in the signal ratio in the repeat runs, not every such curve was filed as active; the % refers to the signal ratio). The method, boiled down: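 p53RE-bla beta-lactamase reporter cells rested 5 h at 37 C/5% CO2, then received compounds in DMSO by pin transfer and were incubated 16 h at 37 C. LiveBLAzer B/G FRET substrate was loaded for 2 h at room temperature before fluorescence reading.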
Experiment [9] concerns the target 5-hydroxytryptamine receptor 2A (Homo sapiens) (UniProt P28223). The experiment is described as follows: 5-hydroxytryptamine receptor 2A (HTR2A) small molecule antagonists, cell-based qHTS assay (AID 1963586). Also: nearly all actives have a fitted effect of over 45% in size. In outline: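 Antagonist-mode intracellular calcium assay: DOI (4 nM) added after 5 min compound pre-incubation at room temperature to dye-loaded HTR2A-CHO cells. Fluorescence followed for 3 min, sampled every second.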

Experiment [10] shares this target. The experiment is described as follows: 5-hydroxytryptamine receptor 2A (HTR2A) small molecule agonists, cell-based qHTS assay (AID 1963587). Also: nearly all actives have a fitted effect of over 30% in size. In outline: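 HTR2A-CHO cells, plated 18 h at 37 C/5% CO2, dye-loaded 1 h at 37 C; compounds in DMSO added by pin tool (agonist mode). Intracellular calcium flux read as kinetic fluorescence on FDSS over 2 min at 1 s intervals.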

Experiment [11] deals with Muscarinic acetylcholine receptor M1 (Homo sapiens) (UniProt P11229). The experiment is described as follows: Cholinergic receptor muscarinic 1 (CHRM1) small molecule antagonists, cell-based qHTS assay (AID 1963588). Also: nearly all actives have a fitted effect of over 40% in size. In outline:
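CHRM1-CHO calcium-flux assay, antagonist mode. Cells were seeded 18 h, dye-loaded 1 h at 37 C and given compound for 5 min at RT, then acetylcholine was added at 50nM. FDSS fluorescence was read 3 min; 15 concentrations, three runs.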

Experiment [12] has the same target. Put plainly: Cholinergic receptor muscarinic 1 (CHRM1) small molecule agonists, cell-based qHTS assay (AID 1963589). Also: nearly all actives have a fitted effect of over 35% in size. The method, boiled down:
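CHO cells stably expressing human CHRM1, seeded 18 h at 37 C/5% CO2, dye-loaded 1 h at 37 C, then given compound in agonist mode; intracellular calcium fluorescence read kinetically at 1 s intervals. Fifteen concentrations, three independent runs.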

Experiment [13] in a line: cAMP Responsive Elements (CRE) small molecule agonists, cell-based qHTS assay (AID 1963590). In outline: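 CRE-bla HEK 293T cells in DMEM with 10% dialyzed FBS, NEAA, pyruvate and 25 mM HEPES were plated 18 h at 37 C/5% CO2, then exposed to compounds in DMSO for 3 h before LiveBLAzer B/G FRET substrate addition.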
A short description of experiment [14]: cAMP Responsive Elements (CRE) small molecule antagonists, cell-based qHTS assay (AID 1963591; active = well fitted inhibition curve with a large enough effect in the signal ratio in the repeat runs, not every such curve was filed as active; the % refers to the signal ratio; also: potency is read from the fitted curve at half-maximal effect). The method, boiled down: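 CRE-bla HEK293T cells were plated 18 h at 37 °C/5% CO2, pinned with compound in DMSO, then stimulated with NKH477 at 0.25 uM final for 3 h. LiveBLAzer B/G FRET substrate was added and plates incubated 2 h at room temperature.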
Experiment [15] deals with Beta-2 adrenergic receptor (Homo sapiens) (UniProt P07550). Put plainly: Adrenergic beta2 receptor (ADRB2) small molecule antagonists, cell-based qHTS assay (AID 1963592). Also: series mostly up to about 92 µM; nearly all actives have a fitted effect of over 50% in size. In outline:
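Cells (CHO, stable ADRB2 overexpression) incubated 18-20hr at 37C; compounds added from DMSO; agonist mix (1nM isoproterenol, 100uM IBMX, 25uM Ro-20-1724) added; 0.5hr RT; d2-cAMP and anti-cAMP-cryptate added; 1hr RT; 665/615 nm read.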

In experiment [16] the target is D(2) dopamine receptor (Homo sapiens) (UniProt P14416). The experiment is described as follows: Dopamine D2 receptor (DRD2) small molecule agonists, cell-based qHTS assay (AID 1963594). Also: nearly all actives have a fitted effect of over 35% in size. In outline: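 HEK293 cells stably expressing DRD2 were cultured 24 h at 37 C, then given Ro20-1724 (0.1 mM final) and compounds for 10 min at room temperature. NKH477 (200nM) was then added for 30 min. cAMP was read by HTRF.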
Chain of D(2) dopamine receptor (Homo sapiens) (P14416 whole entry, looked up): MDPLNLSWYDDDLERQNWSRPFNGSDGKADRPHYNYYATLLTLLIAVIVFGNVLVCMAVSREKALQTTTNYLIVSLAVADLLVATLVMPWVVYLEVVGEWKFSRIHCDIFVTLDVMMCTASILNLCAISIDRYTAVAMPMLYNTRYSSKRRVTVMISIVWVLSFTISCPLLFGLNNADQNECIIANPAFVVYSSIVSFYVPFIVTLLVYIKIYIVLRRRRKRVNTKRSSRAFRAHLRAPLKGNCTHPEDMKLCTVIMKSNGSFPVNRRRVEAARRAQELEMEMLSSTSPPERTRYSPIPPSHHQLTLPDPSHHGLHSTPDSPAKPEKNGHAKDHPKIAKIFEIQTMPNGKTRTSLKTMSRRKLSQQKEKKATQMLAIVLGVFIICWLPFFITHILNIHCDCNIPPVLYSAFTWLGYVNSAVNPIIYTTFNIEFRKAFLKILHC

Experiment [17] shares this target. Put plainly: Dopamine D2 receptor (DRD2) small molecule antagonists, cell-based qHTS assay (AID 1963595; active = well fitted inhibition curve with a large enough effect in the signal ratio in the repeat runs, with a control signal flat; the % refers to the signal ratio; also: potency is read from the fitted curve at half-maximal effect). In outline:
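Antagonist mode in DRD2-HEK293 cells: after compound addition with 0.1 mM Ro20-1724, cells received quinpirole (12 nM) and NKH477 (200 nM) for 30 min at room temperature; HTRF cAMP read after 1 h detection.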

The nature of experiment [18]: G protein-coupled receptor (GPCR) small molecule agonists, calcium flux assay: HEK293 wild type cell line counter screen (AID 1920065). In outline: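 Cells were plated and cultured 18 h at 37 C/5% CO2, then loaded with calcium dye for 1 h at 37 C. Compounds in DMSO were pin-transferred in agonist mode, and fluorescence (Ex/Em 480/540) was read kinetically for 3 min at 1 s intervals.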

The target in experiment [19] is Beta-2 adrenergic receptor (Homo sapiens) (UniProt P07550). The experiment is described as follows: Adrenergic beta2 receptor (ADRB2) small molecule agonists, cell-based qHTS assay (AID 1963593).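 Also: CHO cells stably overexpressing human ADRB2.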 The method, boiled down: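 CHO cells stably over-expressing ADRB2 were plated overnight at 37C, then dosed with compounds plus a stimulation mix containing 100uM IBMX and 25uM Ro-20-1724 for 0.5hr at room temperature. cAMP was measured by HTRF competition, 1hr.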
Chain of Beta-2 adrenergic receptor (Homo sapiens) (P07550 whole entry, looked up): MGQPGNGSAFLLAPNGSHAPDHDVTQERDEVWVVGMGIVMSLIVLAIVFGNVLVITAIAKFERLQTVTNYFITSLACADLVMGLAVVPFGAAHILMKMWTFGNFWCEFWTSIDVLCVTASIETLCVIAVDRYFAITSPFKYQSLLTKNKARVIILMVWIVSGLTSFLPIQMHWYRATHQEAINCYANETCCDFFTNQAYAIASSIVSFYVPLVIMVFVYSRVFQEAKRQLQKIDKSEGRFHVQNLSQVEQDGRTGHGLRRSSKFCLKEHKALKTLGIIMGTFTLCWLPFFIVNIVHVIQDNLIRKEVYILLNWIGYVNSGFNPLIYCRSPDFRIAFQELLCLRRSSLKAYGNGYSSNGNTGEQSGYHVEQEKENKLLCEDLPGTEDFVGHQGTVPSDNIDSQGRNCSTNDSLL

Experiment [20] in a line: p53 small molecule agonists, cell-based qHTS assay with human liver microsomes (AID 1963577). In outline:
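Fluorescence of the beta-lactamase reporter in p53RE-bla cells, detected with LiveBLAzer substrate (2 h, room temperature, dark), served as the read-out after 16 h compound exposure at 37 C with human liver microsomes and NADPH, each 0.5 mg/mL final.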

A number with no mark means an inactive call. Records with an inconclusive call do not appear. Active and inactive are the calls of the source. Unless noted, calls follow the shape of the full dose curve.

Chain of Muscarinic acetylcholine receptor M1 (Homo sapiens) (P11229 whole entry, looked up): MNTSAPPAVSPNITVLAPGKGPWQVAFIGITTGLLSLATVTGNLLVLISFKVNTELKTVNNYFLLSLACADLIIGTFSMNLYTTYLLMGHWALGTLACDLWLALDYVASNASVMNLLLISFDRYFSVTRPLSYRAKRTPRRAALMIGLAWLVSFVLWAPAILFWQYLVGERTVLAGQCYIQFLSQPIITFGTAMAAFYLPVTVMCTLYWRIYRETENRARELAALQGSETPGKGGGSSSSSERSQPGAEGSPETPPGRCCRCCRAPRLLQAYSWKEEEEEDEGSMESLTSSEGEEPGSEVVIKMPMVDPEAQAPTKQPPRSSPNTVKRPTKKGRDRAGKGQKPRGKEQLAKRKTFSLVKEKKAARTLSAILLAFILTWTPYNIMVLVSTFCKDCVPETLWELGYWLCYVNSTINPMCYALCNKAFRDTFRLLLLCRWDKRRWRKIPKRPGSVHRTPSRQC
Chain of 5-hydroxytryptamine receptor 2A (Homo sapiens) (P28223 whole entry, looked up): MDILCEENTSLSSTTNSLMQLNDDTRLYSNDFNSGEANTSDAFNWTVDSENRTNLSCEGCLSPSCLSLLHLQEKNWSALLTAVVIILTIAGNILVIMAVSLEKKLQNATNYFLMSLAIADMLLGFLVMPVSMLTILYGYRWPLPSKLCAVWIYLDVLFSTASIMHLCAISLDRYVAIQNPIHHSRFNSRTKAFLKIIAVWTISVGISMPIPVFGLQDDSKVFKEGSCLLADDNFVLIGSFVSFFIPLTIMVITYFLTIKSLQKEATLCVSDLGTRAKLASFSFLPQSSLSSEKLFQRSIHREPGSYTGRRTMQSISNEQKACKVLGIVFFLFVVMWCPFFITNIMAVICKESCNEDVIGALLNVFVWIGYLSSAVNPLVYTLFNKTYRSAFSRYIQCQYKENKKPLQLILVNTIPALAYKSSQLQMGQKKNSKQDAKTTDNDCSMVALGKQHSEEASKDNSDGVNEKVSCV
Chain of Gonadotropin-releasing hormone receptor (Homo sapiens) (P30968 whole entry, looked up): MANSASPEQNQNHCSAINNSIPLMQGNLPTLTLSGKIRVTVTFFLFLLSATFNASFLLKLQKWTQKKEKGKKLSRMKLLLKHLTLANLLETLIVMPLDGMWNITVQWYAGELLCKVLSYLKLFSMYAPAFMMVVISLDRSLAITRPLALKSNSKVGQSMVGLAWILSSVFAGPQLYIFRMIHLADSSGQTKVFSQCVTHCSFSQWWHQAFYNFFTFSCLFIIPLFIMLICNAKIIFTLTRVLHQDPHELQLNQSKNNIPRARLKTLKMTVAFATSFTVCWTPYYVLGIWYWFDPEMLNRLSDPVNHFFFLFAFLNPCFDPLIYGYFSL

Regarding `CC(=O)c1ccc2c(c1)[C@H](NC(=O)c1ccc(F)cc1)[C@@H](O)C(C)(C)O2`, the Potency entry in [1], in experiment [2], in experiment [3], in experiment [4], in [5] and in experiment [6] was “inactive” throughout. Besides, the Potency result in experiment [7], in [8], in experiment [9], in experiment [10], in [11] and in experiment [12] was “inactive” each time. Further, the Potency result in experiment [13], in [14], in [15], in experiment [16] and in experiment [17] was “inactive” throughout.

`CCCCCCCCCCCCCC[P+](CCCC)(CCCC)CCCC` (tested in a mixture with another compound): the values for the Potency in experiment [1], in [7] and in [17] were 10.9 µM (active), 16.3 µM (active) and 27.5 µM (active), respectively. In addition, the Potency entry in [2], in experiment [3], in [18], in [5], in experiment [10] and in experiment [12] was “inactive” throughout. The Potency entry in [15], in experiment [19] and in experiment [16] was “inactive” throughout.

Turning to `O=S(=O)(c1cccc2cnccc12)N1CCCNCC1`, the Potency result in experiment [1], in experiment [2], in experiment [3], in experiment [18], in experiment [7] and in experiment [9] was “inactive” in each case. Also, the Potency result in [10], in experiment [11], in experiment [12], in experiment [13], in [15] and in experiment [19] was “inactive” in each case. The Potency result in [17] is “inactive”. For the same compound, the Potency in experiment [14] was 29.8 µM (active).

As for `CCCCCCCCCC[N+](C)(CCCCCCCCCC)CCC[Si](OC)(OC)OC`, the Potency in experiment [1] was 21.7 µM (active); in [5], 36.3 µM (active). Further, the Potency entry in experiment [2], in experiment [3], in experiment [18], in [9], in experiment [10] and in experiment [11] was “inactive” each time. Moreover, the Potency result in experiment [12], in experiment [15] and in experiment [16] was “inactive” in each case.

On to `CCCCCCCCCCCC(=O)OCC(O)CO` (configuration not stated), for which the Potency result in experiment [1], in [2], in experiment [3], in experiment [18], in experiment [6] and in [7] was “inactive” in each case. Besides, the Potency result in experiment [9], in [11], in [12], in experiment [14], in [19] and in experiment [16] was “inactive” in each case. The Potency entry in experiment [17] was “inactive”.

`CCCn1cc[n+](C)c1C`: the Potency entry in [1], in experiment [2], in experiment [3], in [20], in experiment [4] and in [5] was “inactive” each time. Moreover, the Potency entry in experiment [6], in experiment [7], in [8], in [9], in [10] and in experiment [11] was “inactive” throughout. Also, the Potency entry in experiment [12], in [13], in [14], in experiment [15], in experiment [19] and in [16] was “inactive” throughout. In addition, in [17], the Potency result was “inactive”.

`NO`: the Potency entry in [1], in experiment [2], in experiment [3], in [4], in experiment [5] and in [6] was “inactive” in each case. Also, the Potency result in [7], in experiment [8], in experiment [9], in experiment [10], in experiment [11] and in [12] was “inactive” each time. For the same compound, the Potency result in [13], in experiment [14], in [15], in experiment [19] and in experiment [17] was “inactive” throughout.

In the case of `CCOC(=O)/C=C/c1ccccc1`, the Potency result in experiment [1], in experiment [2], in experiment [3], in [20], in [5] and in [6] was “inactive” throughout. In addition, the Potency result in experiment [8], in experiment [9], in experiment [10], in experiment [11], in [12] and in experiment [14] was “inactive” in each case. In addition, the Potency result in experiment [16] and in experiment [17] was “inactive” throughout.
